In PubChem BioAssay (NCATS):
Results filed as inconclusive are left out. Active and inactive are the calls of the source. Unless noted, calls come from the whole dose curve; as a rule, active = well fitted curve in the direction sought with a large enough effect; inconclusive = small, poorly fitted or top-dose-only effect, or another doubt; inactive = no such curve, though single readings can be large; an effect the other way counts as inactive or inconclusive.

Legend:
[1] = qHTS for differential inhibitors of proliferation of Plasmodium falciparum line 3D7 (AID 1876);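 note: parasite growth measured after three days of culture; 0% = vehicle wells and -100% = reference inhibitor wells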
[2] = qHTS for differential inhibitors of proliferation of Plasmodium falciparum line D10 (AID 1877);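 note: parasites grown with compound for 72 h before DNA staining; plate controls were vehicle wells for no effect and reference inhibitor wells for full effect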
[3] = qHTS for differential inhibitors of proliferation of Plasmodium falciparum line Dd2 (AID 1882); conditions: Potency: Plasmodium falciparum Dd2 proliferation inhibition;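 note: series mostly up to about 29 µM; plate controls were DMSO vehicle for no effect and 0.29 µM artemisinin for full effect; nearly all actives have a fitted effect of over 65% in size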
Method in brief: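 SYBR Green DNA fluorescence (ex 485, em 535 nm) after overnight lysis quantifies parasite growth; compound exposure lasted 72 h at 37 C on infected red cells at 2.5% hematocrit, 0.3% parasitemia (final). Artemisinin 0.29 uM and vehicle wells define normalization.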

[4] = qHTS for differential inhibitors of proliferation of Plasmodium falciparum line W2 (AID 1883); conditions: Potency: Plasmodium falciparum W2 proliferation inhibition;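 note: parasites grown with compound for 72 h before lysis and staining; 0% = vehicle wells and -100% = control inhibitor wells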
[5] = qHTS for differential inhibitors of proliferation of Plasmodium falciparum line HB3 (AID 1886); conditions: Potency: Plasmodium falciparum HB3 proliferation inhibition;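 note: parasites grown with compound for 72 h before SYBR Green readout; plate controls were vehicle for no effect and reference inhibitor for full effect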
[6] = qHTS Assay for Modulators of Human Peripheral Myelin Protein 22 (PMP22) Expression/Activity (AID 1967; active = well fitted curve in the direction sought with a large enough effect in the signal ratio; the % refers to the signal ratio;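 note: 0% = untreated cells and 100% end not stated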)
Method in brief: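 Quantitative HTS in a mouse Schwann cell line expressing dual click beetle luciferases: Pmp22 promoter (green) and control EF-alpha promoter (red). After 24h treatment, corrected green/red signal ratio gave %Activity relative to untreated cells.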

[7] = molecular target: Ferritin light chain (Equus caballus) (UniProt P02791); assay: qHTS Validation Assay for Identification of Novel General Anesthetics (AID 2323); note: series mostly up to about 77 µM; % is set by controls: 0 for no effect and ±100 for the full control effect
Chain of Ferritin light chain (Equus caballus) (P02791 2-175 limits assumed): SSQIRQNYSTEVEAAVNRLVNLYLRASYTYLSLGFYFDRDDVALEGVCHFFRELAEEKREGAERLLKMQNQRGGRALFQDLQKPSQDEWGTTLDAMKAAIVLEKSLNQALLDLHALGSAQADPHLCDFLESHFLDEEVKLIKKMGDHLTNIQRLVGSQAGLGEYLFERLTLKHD
Method in brief: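 Apoferritin from horse spleen (10 uM) was mixed with 1-aminoanthracene at 50% saturation in PBS, then compounds were added. After 10 min at room temperature, fluorescence was read (ex 380 nm, em 535 nm) and normalized to free-probe and complex controls.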

[8] = molecular target: ATP-dependent DNA helicase Q1 (Homo sapiens) (UniProt P46063); assay: qHTS Validation Assay for Inhibitors of RecQ-Like Dna Helicase 1 (RECQ1) (AID 2353);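 note: plate controls were DMSO vehicle for no effect and enzyme-free control for full effect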
Chain of ATP-dependent DNA helicase Q1 (Homo sapiens) (P46063 whole entry, looked up): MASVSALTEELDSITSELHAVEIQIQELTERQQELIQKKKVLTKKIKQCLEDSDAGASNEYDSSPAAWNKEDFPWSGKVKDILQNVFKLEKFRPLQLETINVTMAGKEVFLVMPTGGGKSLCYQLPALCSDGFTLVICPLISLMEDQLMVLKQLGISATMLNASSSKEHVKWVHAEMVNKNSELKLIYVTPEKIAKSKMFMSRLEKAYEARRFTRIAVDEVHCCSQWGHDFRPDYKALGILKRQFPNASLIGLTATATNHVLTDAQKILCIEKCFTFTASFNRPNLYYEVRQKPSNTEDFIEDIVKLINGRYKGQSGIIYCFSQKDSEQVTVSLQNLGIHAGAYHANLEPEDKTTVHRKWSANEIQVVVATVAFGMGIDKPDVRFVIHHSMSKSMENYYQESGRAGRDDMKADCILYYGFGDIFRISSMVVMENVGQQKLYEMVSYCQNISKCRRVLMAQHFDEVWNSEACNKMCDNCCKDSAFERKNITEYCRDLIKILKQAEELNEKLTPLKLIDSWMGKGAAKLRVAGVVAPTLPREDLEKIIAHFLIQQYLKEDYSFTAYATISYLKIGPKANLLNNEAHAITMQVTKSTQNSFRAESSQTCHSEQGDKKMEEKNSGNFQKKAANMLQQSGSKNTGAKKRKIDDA
Method in brief: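 RECQ1T1 50 nM; forked duplex (20 bp + 30-nt ss tails) 200 nM, ATP 2 mM final; pH 8.0, 2 mM MgCl2, 2.5 ug/ml poly(dI-dC); 15 min compound preincubation; discontinuous kinetic read over 2 h at RT.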

[9] = molecular target: RecQ-like DNA helicase BLM (Homo sapiens) (UniProt P54132); assay: qHTS Validation Assay for Inhibitors of Bloom's syndrome helicase (BLM) (AID 2364);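 note: plate controls were DMSO vehicle for no effect and enzyme-free control for full effect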
Chain of RecQ-like DNA helicase BLM (Homo sapiens) (P54132 whole entry, looked up): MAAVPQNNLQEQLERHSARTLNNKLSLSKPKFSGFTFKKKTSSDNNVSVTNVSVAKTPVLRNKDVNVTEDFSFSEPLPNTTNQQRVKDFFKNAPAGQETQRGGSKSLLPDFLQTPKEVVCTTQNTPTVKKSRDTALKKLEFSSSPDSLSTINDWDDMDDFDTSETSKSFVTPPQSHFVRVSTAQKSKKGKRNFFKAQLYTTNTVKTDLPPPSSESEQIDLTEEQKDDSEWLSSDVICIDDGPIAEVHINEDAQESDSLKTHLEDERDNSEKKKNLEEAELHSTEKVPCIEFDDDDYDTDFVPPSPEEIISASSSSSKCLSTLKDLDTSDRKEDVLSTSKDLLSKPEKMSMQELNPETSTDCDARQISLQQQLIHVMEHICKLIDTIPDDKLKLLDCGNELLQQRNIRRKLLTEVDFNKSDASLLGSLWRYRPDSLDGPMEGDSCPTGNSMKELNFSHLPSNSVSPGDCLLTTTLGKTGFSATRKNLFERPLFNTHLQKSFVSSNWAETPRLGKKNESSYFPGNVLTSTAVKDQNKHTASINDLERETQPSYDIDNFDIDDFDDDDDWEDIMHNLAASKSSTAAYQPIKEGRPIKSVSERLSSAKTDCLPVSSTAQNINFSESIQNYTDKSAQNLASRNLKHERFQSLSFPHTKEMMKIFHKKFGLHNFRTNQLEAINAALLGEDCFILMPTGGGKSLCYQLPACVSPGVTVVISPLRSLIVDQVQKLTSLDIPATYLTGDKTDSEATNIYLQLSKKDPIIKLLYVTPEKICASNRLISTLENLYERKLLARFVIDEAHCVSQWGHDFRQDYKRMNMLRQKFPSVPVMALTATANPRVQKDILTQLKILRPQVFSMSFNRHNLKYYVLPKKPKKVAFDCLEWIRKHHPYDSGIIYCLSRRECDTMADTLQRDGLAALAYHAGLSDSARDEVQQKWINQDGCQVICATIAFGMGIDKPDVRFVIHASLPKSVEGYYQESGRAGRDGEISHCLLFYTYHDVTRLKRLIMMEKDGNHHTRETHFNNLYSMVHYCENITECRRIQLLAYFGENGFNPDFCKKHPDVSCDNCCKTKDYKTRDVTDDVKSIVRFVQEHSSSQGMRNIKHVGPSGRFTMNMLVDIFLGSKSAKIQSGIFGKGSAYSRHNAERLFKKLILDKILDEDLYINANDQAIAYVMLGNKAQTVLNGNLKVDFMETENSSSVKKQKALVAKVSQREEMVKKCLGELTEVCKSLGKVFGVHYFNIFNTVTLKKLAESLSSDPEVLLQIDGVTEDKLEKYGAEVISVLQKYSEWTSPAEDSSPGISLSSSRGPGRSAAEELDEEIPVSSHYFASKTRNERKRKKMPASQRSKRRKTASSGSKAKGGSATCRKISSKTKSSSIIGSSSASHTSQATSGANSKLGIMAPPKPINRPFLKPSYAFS
Method in brief: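 Forked 20-bp duplex substrate (200 nM, TAMRA/BHQ-2) plus 2 mM ATP added after 15 min compound preincubation with 50 nM enzyme, pH 8.0, poly(dI-dC) 2.5 ug/ml. Strand separation followed by fluorescence (525/598 nm) over 2 h, normalized to enzyme-free and DMSO controls.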

[10] = Validation screen for small molecules that induce DNA re-replication in MCF 10A normal breast cells (AID 463097); note: 0% is about no effect; nearly all actives have a fitted effect of over 60% in size
Method in brief: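 DNA re-replication was detected as a rise in nuclei with elevated Hoechst fluorescence after a 48 hr compound exposure of MCF 10A cells at 37 C.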

[11] = Quantitative high throughput screen for delayed death inhibitors of the malarial parasite plastid, 96 hour incubation (AID 488745); note: series mostly up to about 29 µM; % is set by controls: 0 for no effect and ±100 for the full control effect; nearly all actives have a fitted effect of over 70% in size
Method in brief: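 Decreased firefly luciferase luminescence indicates inhibited growth of reporter-integrated P. falciparum after two generations (96 h, 37 C, 5% CO2). Infected erythrocytes at 0.1% parasitemia, 2% hematocrit, in Albumax-supplemented RPMI 1640.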

[12] = Quantitative high throughput screen for delayed death inhibitors of the malarial parasite plastid, 48 hour incubation (AID 488752); note: % is set by controls: 0 for no effect and ±100 for the full control effect; nearly all actives have a fitted effect of over 65% in size
Method in brief: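 One-generation (48 h) growth assay: a decrease in luciferase signal from an integrated reporter in P. falciparum-infected red cells (0.1% parasitemia, 2% hematocrit) after compound exposure at 37 C indicates parasite inhibition.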

[13] = molecular target: M-phase phosphoprotein 8 (Homo sapiens) (UniProt Q99549); assay: qHTS Validation Assay for Inhibitors for MPP8 Chromodomain Interactions with Methylated Histone Tails (AID 488949);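 note: AlphaScreen signal from MPP8 chromodomain bound to biotinylated H3K9me3 peptide; top concentration of the series differs between compounds; % is set by controls: 0 for no effect and ±100 for the full control effect; nearly all actives have a fitted effect of over 55% in size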
Method in brief: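 Disruption of the preformed MPP8–trimethyl-H3K9 peptide complex (both 50 nM, 30 min, RT) is measured after 30 min compound exposure, using AlphaScreen proximity beads; aurintricarboxylic acid titration serves as plate control.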

[14] = molecular target: Transient receptor potential cation channel subfamily V member 1 (Homo sapiens) (UniProt Q8NER1); assay: HTS Assay for Compounds that Act as Enhancers of the Vanilloid Receptor 1 (AID 488979); note: 0% is about no effect
Chain of Transient receptor potential cation channel subfamily V member 1 (Homo sapiens) (Q8NER1 whole entry, looked up): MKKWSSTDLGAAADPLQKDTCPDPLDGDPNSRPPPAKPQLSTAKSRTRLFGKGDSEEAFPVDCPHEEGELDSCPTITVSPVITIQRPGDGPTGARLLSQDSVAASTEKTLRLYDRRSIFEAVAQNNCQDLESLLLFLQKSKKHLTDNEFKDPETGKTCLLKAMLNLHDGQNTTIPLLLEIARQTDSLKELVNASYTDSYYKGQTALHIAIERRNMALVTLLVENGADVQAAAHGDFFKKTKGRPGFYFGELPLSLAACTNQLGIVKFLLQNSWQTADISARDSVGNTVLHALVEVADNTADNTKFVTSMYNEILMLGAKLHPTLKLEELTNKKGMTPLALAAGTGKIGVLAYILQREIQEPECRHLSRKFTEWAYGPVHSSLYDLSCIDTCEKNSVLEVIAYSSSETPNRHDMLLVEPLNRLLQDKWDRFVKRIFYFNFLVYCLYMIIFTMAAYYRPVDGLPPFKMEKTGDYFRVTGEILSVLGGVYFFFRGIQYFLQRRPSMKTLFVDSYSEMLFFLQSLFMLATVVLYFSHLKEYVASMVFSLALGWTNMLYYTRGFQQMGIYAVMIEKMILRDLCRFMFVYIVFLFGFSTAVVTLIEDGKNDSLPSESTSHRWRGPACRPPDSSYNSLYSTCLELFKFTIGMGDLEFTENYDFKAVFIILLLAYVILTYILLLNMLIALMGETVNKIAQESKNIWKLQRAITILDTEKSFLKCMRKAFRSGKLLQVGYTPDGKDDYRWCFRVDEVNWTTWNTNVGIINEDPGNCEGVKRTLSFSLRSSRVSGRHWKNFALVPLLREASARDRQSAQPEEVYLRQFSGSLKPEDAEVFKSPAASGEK
Method in brief: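 Calcium influx kinetics via Fluo-8 (480/520 nm) in TRPV1-expressing cells, 2000/well cultured overnight at 35.5C. Compound-alone read 3 min (agonist phase), followed by EC20 capsaicin challenge for 2 min (enhancer phase).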

[15] = molecular target: Thyrotropin receptor (Homo sapiens) (UniProt P16473); assay: qHTS Assay for Antagonists of the Thyroid Stimulating Hormone Receptor (AID 488980); note: series mostly up to about 58 µM; 0% is about no effect
Method in brief: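 Cells expressing human TSHR (HEK293) are dispensed in HBSS/HEPES containing 70 uM RO 20-1724, compound is added, then TSH at EC80 (4 nM final). Antibody in lysis buffer follows, 30 minutes at room temperature before HTRF detection.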

[16] = molecular target: Thyrotropin-releasing hormone receptor (Homo sapiens) (UniProt P34981); assay: qHTS for Small Molecule Agonists and Allosteric Enhancers of Human TRH Receptor: Validation Screen for Agonists (AID 493127;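 active = calcium activation more than 3 SD above the typical response in the agonist read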;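 note: intracellular calcium rise by fluo-8 fluorescence before TRH EC20 addition; 0% is about no effect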); conditions: TRH receptor agonist cell assay; at 2 µM; hits give high values
Chain of Thyrotropin-releasing hormone receptor (Homo sapiens) (P34981 whole entry, looked up): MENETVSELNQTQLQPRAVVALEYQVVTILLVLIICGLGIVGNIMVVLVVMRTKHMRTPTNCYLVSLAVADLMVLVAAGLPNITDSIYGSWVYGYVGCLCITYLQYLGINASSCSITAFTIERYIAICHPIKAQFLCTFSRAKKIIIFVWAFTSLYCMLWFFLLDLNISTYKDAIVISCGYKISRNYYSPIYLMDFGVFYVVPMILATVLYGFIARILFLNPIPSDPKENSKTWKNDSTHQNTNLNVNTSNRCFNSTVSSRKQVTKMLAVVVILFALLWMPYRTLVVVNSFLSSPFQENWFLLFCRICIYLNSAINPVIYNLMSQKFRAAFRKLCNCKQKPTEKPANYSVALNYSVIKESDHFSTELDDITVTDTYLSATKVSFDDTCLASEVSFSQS
Method in brief: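 Compound-evoked intracellular calcium release in fluo-8-loaded TRHR cells, read kinetically on FDSS (Ex 480/Em 530, 1 s/cycle) after 23 nL pintool transfer. Agonist phase preceded 10 nM TRH EC20 addition.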

[17] = molecular target: Galactokinase (Homo sapiens) (UniProt P51570); assay: qHTS Validation Assay for Inhibitors of Human Galactokinase (GALK) (AID 493189); note: 0% is about no effect
Chain of Galactokinase (Homo sapiens) (P51570 whole entry, looked up): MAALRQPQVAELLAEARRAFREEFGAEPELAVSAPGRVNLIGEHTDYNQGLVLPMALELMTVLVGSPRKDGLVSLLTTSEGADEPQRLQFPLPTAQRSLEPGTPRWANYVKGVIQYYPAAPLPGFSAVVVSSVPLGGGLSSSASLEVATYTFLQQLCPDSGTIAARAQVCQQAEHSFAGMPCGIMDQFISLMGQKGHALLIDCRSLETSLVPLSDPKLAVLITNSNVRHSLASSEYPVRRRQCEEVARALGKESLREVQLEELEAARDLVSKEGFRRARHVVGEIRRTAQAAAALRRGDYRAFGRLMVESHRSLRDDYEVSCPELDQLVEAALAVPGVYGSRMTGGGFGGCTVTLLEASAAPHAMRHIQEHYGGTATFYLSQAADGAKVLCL
Method in brief: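 Compounds were pin-transferred into ATP buffer, then GALK-galactose mix was added (final 5 nM enzyme, 100 uM galactose, 35 uM ATP). After 1 h at room temperature, remaining ATP was measured luminescently.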

[18] = Validation screen for small molecules that induce DNA re-replication in SW480 colon adenocarcinoma cells (AID 504364); note: 0% is about no effect
Method in brief: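 Image-based DNA content read-out: Hoechst stain 40 min, total nuclear fluorescence intensity (ex 405 nm, em 500-530 nm) after 48 h compound exposure of 250 SW480 cells/well at 37 C, 5% CO2, versus DMSO vehicle.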

[19] = molecular target: DNA dC->dU-editing enzyme APOBEC-3G (Homo sapiens) (UniProt Q9HC16); assay: qHTS for inhibitors of Vif-A3G interactions: Validation (AID 588379); note: 0% is about no effect
Method in brief: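 Yellow fluorescence (Ex 488, Em 500-530) of Vif-coexpressing HeLa A3G-eYFP cells, scanned by Acumen cytometer, reports blocked A3G degradation. Cells plated at 700/well overnight at 37 deg C before compound addition, then a further overnight compound incubation at 37 deg C.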

[20] = molecular target: Voltage-gated inwardly rectifying potassium channel KCNH2 (Homo sapiens) (UniProt Q12809); assay: qHTS Assay for Small Molecule Inhibitors of the Human hERG Channel Activity (AID 588834);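 note: U2OS cells transduced with hERG by BacMam; top concentration of the series differs between compounds; % is set by controls: 0 for no effect and ±100 for the full control effect; lower thallium flux fluorescence means stronger hERG block; nearly all actives have a fitted effect of over 50% in size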
Chain of Voltage-gated inwardly rectifying potassium channel KCNH2 (Homo sapiens) (Q12809 whole entry, looked up): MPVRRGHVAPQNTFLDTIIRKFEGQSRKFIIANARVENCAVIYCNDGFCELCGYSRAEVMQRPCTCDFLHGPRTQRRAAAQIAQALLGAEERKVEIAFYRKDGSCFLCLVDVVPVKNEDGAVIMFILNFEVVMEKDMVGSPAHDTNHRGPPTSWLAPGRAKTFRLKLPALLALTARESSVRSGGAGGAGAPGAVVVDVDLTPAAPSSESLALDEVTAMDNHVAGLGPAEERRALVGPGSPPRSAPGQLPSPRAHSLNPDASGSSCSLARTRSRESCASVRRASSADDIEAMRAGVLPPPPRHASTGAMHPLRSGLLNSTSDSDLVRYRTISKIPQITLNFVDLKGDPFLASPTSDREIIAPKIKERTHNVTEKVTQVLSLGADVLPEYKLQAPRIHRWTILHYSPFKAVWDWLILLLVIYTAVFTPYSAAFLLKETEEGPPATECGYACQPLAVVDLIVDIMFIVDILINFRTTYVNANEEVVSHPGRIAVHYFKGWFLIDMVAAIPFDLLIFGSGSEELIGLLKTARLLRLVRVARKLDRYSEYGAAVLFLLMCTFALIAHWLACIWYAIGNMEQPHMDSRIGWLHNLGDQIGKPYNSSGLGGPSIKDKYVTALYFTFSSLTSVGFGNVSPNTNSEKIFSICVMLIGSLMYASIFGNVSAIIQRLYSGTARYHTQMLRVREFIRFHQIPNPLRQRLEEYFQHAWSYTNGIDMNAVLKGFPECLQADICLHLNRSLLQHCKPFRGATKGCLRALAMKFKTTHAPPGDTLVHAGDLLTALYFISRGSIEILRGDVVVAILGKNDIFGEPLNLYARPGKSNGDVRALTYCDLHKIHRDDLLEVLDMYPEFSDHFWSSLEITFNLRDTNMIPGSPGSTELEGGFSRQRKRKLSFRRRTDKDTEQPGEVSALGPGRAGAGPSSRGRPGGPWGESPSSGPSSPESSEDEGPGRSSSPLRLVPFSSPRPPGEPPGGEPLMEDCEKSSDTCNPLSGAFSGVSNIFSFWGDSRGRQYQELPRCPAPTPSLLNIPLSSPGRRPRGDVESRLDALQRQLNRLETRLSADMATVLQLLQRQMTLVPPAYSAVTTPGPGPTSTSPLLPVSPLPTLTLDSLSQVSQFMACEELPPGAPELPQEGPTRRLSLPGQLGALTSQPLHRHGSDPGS
Method in brief: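 Cells were infected with hERG-BacMam virus for 4 hrs at room temperature, grown overnight, then seeded at 2000/well. After dye loading and roughly 10 min compound treatment, thallium influx was triggered and fluorescence recorded.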

[21] = test system: Zika virus NS2B-NS3 protease; assay: Primary screen GU AMC qHTS for Zika virus inhibitors (AID 1347154);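 note: 0% = no-inhibitor control and -100% = no-enzyme control; nearly all actives have a fitted effect of over 70% in size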
Method in brief: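 Fluorogenic AMC-substrate cleavage by noncovalent NS2B-NS3 protease complex (25 nM, pH 8.0 Tris buffer with Tween 20) followed for 15 minutes at room temperature (~20% conversion). Percent inhibition from ex340/em450 signal change, fitted by 4-parameter Hill equation.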

Cc1cccc(C)c1NC(=O)C[N+](C)(C)C
inactive: Potency [1] | Potency [2] | Potency [3] | Potency [4] | Potency [5] | outcome [6] | outcome [7] | Potency [8] | Potency [9] | Potency [10] | Potency [11] | Potency [12] | Potency [13] | outcome [14] | outcome [15] | activation [16] -0.0625% | outcome [17] | outcome [18] | Potency [19] | Potency [20] | Potency [21]
